# tim23-1 inh: inhibits growth of tim23-1 mutant yeast; S. cerevisiae tim23-1 growth, BacTiter-Glo luminescence, 24 h; inhibition, % at 20 µM; 1.3% of 330,000 active;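 active = growth inhibition of the mutant yeast at or above 50%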;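 note: temperature-sensitive mutant grown at 25 °C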
# tim10-1 inh: inhibits growth of tim10-1 mutant yeast; AID 463190; 2.2% of 330,000 active; S. cerevisiae tim10-1 ts strain growth, BacTiter-Glo, 24 h; inhibition, % at 20 µM;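 active = inhibition of at least 40%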;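 note: mutant grown at 25 °C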
# PfHsp90 set2: reduces growth (ATP signal) of yeast expressing P. falciparum Hsp90 | inhibition, % at 9.4 µM | 0.32% of 310,000 active | AID 504621 | S. cerevisiae expressing PfHsp90, BacTiter-Glo ATP, 48 h; yeast lacking PDR1 and PDR3 efflux regulators;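 active = every replicate shows inhibition above about 80%, whatever the replicate mean, limit read from the data; inconclusive = mean inhibition reaches the set limit but some replicate falls short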
# SKKanGAS inh: inhibitors of SKKanGAS S. pyogenes growth in kanamycin (SK-promoter or general growth effect); BacTiter-Glo, 6 h; inhibition, % at 7.5 µM; 1.3% of 300,000 active;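 active = mean replicate score, as percent of positive control median, at least 50; inconclusive = mean below 50 but one replicate at or above 50; inactive = mean and every replicate below 50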;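 note: strain carries kanamycin resistance gene driven by streptokinase promoter and grows in 40 µg/ml kanamycin; loss of luminescence reflects streptokinase promoter inhibition or plain growth inhibition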
# TIM10 inh: inhibits growth of TIM10 yeast strain. S. cerevisiae TIM10 strain growth, BacTiter-Glo luminescence, 24 h. inhibition, % at 10 µM. 1.4% of 330,000 active. AID 463195;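 active = inhibition of 40% or more at the single tested concentration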;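 note: wild-type TIM10 isogenic control strain grown at permissive 25 °C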
# NLRP3 yeast inh: inhibitors of NALP3 inflammasome in yeast; inhibition, % at 10 µM; Yeast reconstituted NLRP3/ASC/caspase-1, beta-gal luminescence, 24 h; 0.39% of 330,000 active;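 active = inhibition of 50% or more; inactive = inhibition below 50%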
# tim23-1 conf: confirmation of tim23-1 mutant yeast growth inhibitors; shares compounds with tim23-1 inh; S. cerevisiae tim23-1 growth, BacTiter-Glo luminescence, 24 h; inhibition, % at 20 µM; 83% of 4,400 active; AID 463218;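 active = inhibition above about 39% in either of two replicate wells at 20 µM, limit read from the data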;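 note: temperature-sensitive tim23-1 mutant grown at 25 °C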
# A number is an active result; i = inactive; ? = inconclusive; nt = no result shown; ! = not confirmed by another sample. An excerpt weighted towards active compounds, which were near 4.6% of everything screened.
SMILES,tim23-1 inh,tim10-1 inh,PfHsp90 set2,SKKanGAS inh,TIM10 inh,NLRP3 yeast inh,tim23-1 conf
COc1ccc2c(=O)c3c(=O)n(Cc4ccco4)c(-c4ccccc4)nc3oc2c1,59,i,nt,i,i,i,39
Cn1nnnc1Sc1ncnc2scc(-c3cccc(C(F)(F)F)c3)c12,53,i,i,nt,i,i,46
O=C(Nc1nc2ccccc2[nH]1)c1ccc(OC(F)F)cc1,63.4,i,i,nt,i,i,59.1
COc1ccc(CN2CCN(C3CCC3)CC2CCO)c(F)c1 (stereo not given),i,i,i,i,i,i,nt
CC(c1ccccc1)n1c(-c2cccs2)nc2c(c(=O)c3ccccc3n2C)c1=O (stereo not given),51,i,nt,i,i,i,i
Oc1c(Cl)cc(Cl)cc1CNc1nccs1,51,i,i,i,i,i,52
O=C(COC(=O)CC1CCCCC1)Nc1c(Cl)cccc1Cl,i,i,i,nt,i,i,nt
Cc1ccc(Nc2cc(C)c3ccc(O)cc3n2)cc1C,82,i,i,i,i,i,36
C/C(=N\N(c1ccccc1)c1ccccc1)c1ccc(O)cc1,54,i,i,i,i,i,44
Cc1cccc(-n2cc(-c3ccccc3)c3c(=O)[nH]cnc32)c1,54.1,i,i,i,i,i,47.5
c1cnc2c(c1)ccc1cccnc12,59!,i,125!,i,i,i,44
O=C(NC1CCC(O)CC1)c1cccc2cccnc12 (stereo not given),i,i,i,i,i,i,nt
Cn1c(SCc2ccc(Br)cc2)nnc1-c1ccccn1,52,i,i,i,i,i,i
COc1ccc(C(=O)NC(=S)Nc2ccccc2N2CCOCC2)cc1Br,i,i,i,i,i,i,nt
Cc1ccc(S(=O)(=O)c2cnc(-c3ccccc3)nc2N2CCCCC2)cc1,i,i,i,i,i,i,nt
O=C(Nc1ccc(N2CCN(c3ccc(C(F)(F)F)cn3)CC2)nc1)c1cccs1,i,i,i,i,i,i,nt
O=c1[nH]c(NC2CCCCC2)c([N+](=O)[O-])c(=O)[nH]1,i,i,i,i,i,i,nt
Cc1cc(=O)oc2c1c(C(F)(F)F)nn2-c1ccccc1,50,i,i,i,i,i,55
COc1ccc(Cn2c(C(C)C)nc3sc4ccccc4c(=O)c3c2=O)cc1,62,i,i,i,i,i,55
O=C(CCOc1ccccc1)Nc1nnc(-c2ccc3c(c2)OCCO3)o1,i,i,i,i,i,i,nt
CCCn1nnnc1NCc1ccccc1C,i,i,i,i,i,i,nt
Cc1sc(NC(=O)c2ccco2)nc1-c1ccccc1,56.2,i,i,i,i,i,72.0
O=C(COC(=O)c1ccc(F)cc1Cl)NC1CCCCCCC1,51,i,i,nt,i,i,42
C#CCSc1nncn1C(=O)/C=C/c1ccccc1,52,i,nt,i,i,i,77
O=C(N/N=C/c1cc(Cl)cc(Cl)c1O)c1ccncc1,54,i,i,88,i,i,62
SMILES,tim23-1 inh,tim10-1 inh,PfHsp90 set2,SKKanGAS inh,TIM10 inh,NLRP3 yeast inh,tim23-1 conf
Cc1cc2ccccn2c1C(=O)c1cc([N+](=O)[O-])cc([N+](=O)[O-])c1,56.5,i,i,i,i,i,66.8
Cc1ccccc1NC(=O)Cc1nc(COC(=O)CNS(=O)(=O)c2cccc(Br)c2)cs1,i,i,i,i,i,i,nt
COc1cccc(OC)c1C(=O)NNS(=O)(=O)c1ccc2ccccc2c1,i,i,i,nt,i,i,nt
COc1ccc(NC(=O)c2cc(S(=O)(=O)NCC3COc4ccccc4O3)ccc2F)cc1 (stereo not given),57.7,i,i,i,i,i,65.1
O=C(Nc1nc2ccc(S(=O)(=O)N3CCCCC3)cc2s1)C1CCCO1 (stereo not given),53,i,i,i,i,i,47
Cc1cccc(OCCCN2CCCCCC2)c1,i,i,i,i,i,i,nt
COc1ccc(C(=O)COC(=O)c2cncc(Br)c2)cc1,65,i,i,nt,i,i,75
O=C(NCC1COc2ccccc2O1)c1ccc(NC(=O)c2ccco2)cc1 (stereo not given),58,i,i,i,i,i,53
CCn1c(/C=C2\C(=O)N(C(C)C)c3ccccc32)nc2ccccc2c1=O,56,i,i,i,i,i,42
COc1c(C)cccc1C(=O)NC(=S)Nc1ccccc1N1CCCC1,i,i,i,i,i,i,nt
C/C(=N\NC(=O)c1nnn(-c2nonc2N)c1CSc1ccc(Cl)cc1)c1cccnc1,i,i,i,i,i,i,nt
COc1cc(/C=N\NC(=O)c2ccc(C)nc2)ccc1OC(=O)c1cccc(F)c1,i,i,i,i,i,i,nt
Cc1[nH]c(SCC(=O)c2c(N)n(C)c(=O)n(C)c2=O)nc1Cc1ccccc1,i,i,i,nt,i,i,nt
COc1ccc(-c2nc(N)nc(C)c2Oc2ccccc2Br)c(O)c1,50,i,i,nt,i,i,47
Cc1cccc(NC(=S)NNc2cccc(Cl)c2)c1,52,i,i,i,i,i,55
C=CCn1c(O)c(N=Nc2ccccc2)c2ccccc21,i,i,i,i,i,i,nt
O=Cc1cc(N=Nc2cccc(C(=O)O)c2)ccc1O,i,i,i,i,i,i,nt
CCOc1ccc(-c2nc(N)ncc2-c2ccc(Cl)cc2)c(O)c1,54,i,i,i,i,i,i
Oc1ccc2ccccc2c1/C=N/Nc1nnc(-c2ncc[nH]2)c2ccccc12,69,i,122,97,i,i,65
CCc1c(C)sc(NC(=O)Cc2ccccc2OC)c1C(=O)N1CCOCC1,i,i,i,i,i,i,nt
O=C(Nc1ccc2oc(-c3ccccc3)nc2c1)c1ccncc1,65,i,i,i,i,i,67
COc1cccc(-c2c(C#N)c(N)nc3c2c(C)nn3-c2ccccc2)c1O,51,i,i,i,i,i,i
COC(=O)c1ccc(-c2ccc(Cl)cc2)nc1C,i,i,i,i,i,i,nt
CCOC(=O)C1CCN(S(=O)(=O)c2c(Cl)ccc3nonc23)CC1,65,i,i,i,i,i,60
CCOC(=O)c1ccc(S(=O)(=O)N2CCN(C(=O)c3cccc(S(=O)(=O)N4CC(C)OC(C)C4)c3)CC2)cc1 (stereo not given),nt,nt,i,nt,nt,nt,nt
CCN(CC)c1ccc(/C=C2/C(=O)ON=C2C)cc1,55.8,i,i,i,i,i,60.4
CC(=O)OCC1=C(C(=O)O)N2C(=O)C(NC(=O)CC(C)c3ccccc3)C2SC1 (stereo not given),i,i,i,nt,i,i,nt
CCC(C)(C)C1CCc2[nH]nc(C(=O)NC(C)C)c2C1 (stereo not given),53.4,i,i,nt,i,i,53.0

# Screening results (PubChem BioAssay)
